The values that follow come from PubChem BioAssay AID493200 (National Center for Advancing Translational Sciences (NCATS), 2011).

Results filed as inconclusive are left out. A number with no mark means an inactive call. The call rests on the fitted dose curve; in most records, active means well fitted activation curve with a large enough effect; inconclusive means small, poorly fitted or top-dose-only effect; inactive means no such curve, though single readings can be large or run the other way.

A short description of the experiment: qHTS Assay for Rab9 Promoter Activators: Initial hit validation from the primary screen. Further: % of control where 0% means no effect. As to conditions: Huh7 Rab9 promoter luciferase reporter, 24 h; series mostly up to 46.1 µM; activation: at the top concentration. The text has this:
NIH Chemical Genomics Center [NCGC] NIH Molecular Libraries Probe Production centers Network [MLPCN] MLPCN Grant: MH089537-01 Assay Submitter (PI): Yiannis A. Ioannou NCGC Assay Overview: Niemann Pick Type C (NPC) is a rare neurodegenerative lipidosis that is characterized by lipid storage in the endosomal/lysosomal system. Treatment modalities for this devastating disease are currently non-existent due to the severe obstacles associated with accessing the central nervous system with proteins or genes (Ioannou, 2000). We have developed a new paradigm, termed "Orphan Receptor Bypass Therapy" (ORByT), to address these disorders. This paradigm posits the existence of endogenous "suppressor" proteins whose expression can dramatically improve LSD pathogenesis. The goal is the identification/discovery of small chemical compounds that can modulate the expression of these proteins and provide a new treatment modality for these devastating disorders. One such protein whose overexpression reverses aspects of the NPC phenotype is Rab9. We have developed and optimized a cell based luciferase reporter assay in 1536 well format for the identification of up-regulators of the Rab9 promoter. This assay presents data on the validation of hits from the primary screen.
The Rab9 promoter is cloned in front of the luciferase reporter gene, therefore […] promoter activation results in luciferase expression. Frozen stock of the Rab9 promoter transfected Huh7 cells were obtained from the laboratory of Dr. Yiannis Ioannou (The Mount Sinai School of Medicine, New York, NY). Cells were propagated and maintained at NCGC in medium containing RPMI-1640 supplemented with 10% FBS, 2mM L-glutamine, and 50ug/ml penicillin/streptomycin. Cells were harvested in and plated for assays in OP-MEM I reduced-serum medium supplemented with 10% FBS. The Amplite luciferase reporter gene assay kit was purchased from ABD Bioquest and prepared/stored according to manufacturers recommendations. qHTS Assay Setup: 1.Dispensed 5ul of Huh7 cells stably expressing Rab9-luciferase at a density of 1500 cells per well 1536-well plates. 2.Incubate cells at 37C, 5% CO2, and 95% humidity for 2 hours. 3.Transferred 23nl per well of compound in DMSO solution. 4.Incubated at 37C, 5% CO2, and 95% humidity for 24 hours. 5.Dispensed 3ul per well of Amplite reagent(ABD Bioquest) per well. 6.Incubate at ambient for 10 minutes. 7.Read using the luminescence protocol on the ViewLux plate reader (Perkin Elmer).
On to `CN1CCc2cc3c(c4c2C1Cc1ccccc1-4)OCO3` (stereo unspecified), for which the “activation” value is -44.1%.

Take `COc1cccc(CCNCc2ccc(SC)cc2)c1`: the “activation” value was -3.84%.

For the compound `Cc1cccn2c(NCC3CCCO3)c(C(C)C)nc12` (stereo unspecified), the “activation” value was 1.37%.

`O=C1c2ccccc2C(=O)N1Cc1nc2ccccc2c(=O)n1-c1cccnc1`: the “activation” value was -2.02%.

In the case of `COc1ccc(C(CC(=O)N2CCC3(CC2)OCCO3)NS(=O)(=O)c2ccc(F)cc2)cc1` (stereo unspecified), the “activation” value is -4.36%.

In the case of `CCC(=NCc1cccnc1)c1c(O)n(-c2ccccc2)c(=O)[nH]c1=O`, the “activation” value is 2.99%.
